Source: PubChem (National Center for Advancing Translational Sciences (NCATS))
MCF10A rerep – A quantitative high throughput screen for small molecules that induce DNA re-replication in MCF 10a normal breast cells; MCF 10A DNA re-replication, Hoechst nuclear intensity, 48 h; actives 2.9% (n = 350,000); Potency, µM (series often up to 46.1 µM), for the others: top-dose activity, positive = re-replication, actives largely listed as activators; also: potency is read from the fitted curve at half-maximal effect; % of control where 0% means no effect; nearly all actives have a fitted effect of over 50% in size
KB-3-1 tox – qHTS assay for MDR1-selective chemotherapeutics: Primary screen using the parental adenocarcinoma cell KB-3-1 | KB-3-1 viability, CellTiter-Glo ATP luminescence, 72 h | Potency, µM (titrated, usually from 46.1 µM), usual class: cytotoxic | actives 1.4% (n = 400,000); also: potency is read from the fitted curve at half-maximal effect; % is scaled to controls: 0 for no effect and ±100 for the full control effect; nearly all actives have a fitted effect of over 60% in size
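Cells are dispensed, compounds pinned in, plates held at 37 °C for 72 h, then CellTiter-Glo is added and luminescence read after 10 minutes. Cell line: parental KB-3-1 in phenol-red-free DMEM, 10% FBS.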
KB-V1 cytotox – qHTS assay for MDR1-selective chemotherapeutics: Primary screen using the drug-selected MDR subline cells KB-V1. KB-V1 MDR cells viability, CellTiter-Glo, 72 h. Potency, µM (top dose mostly 46.1 µM), actives largely listed as cytotoxic. actives 3.4% (n = 400,000); also: potency is read from the fitted curve at half-maximal effect; % is scaled to controls: 0 for no effect and ±100 for the full control effect; nearly all actives have a fitted effect of over 60% in size
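Readout: CellTiter-Glo luminescence, 10 min after addition. Cells: KB-V1 MDR subline, 72 h at 37 degrees C with compound. Analysis: corrected, normalized data fitted to concentration-effect curves.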
IL1B secr inh – qHTS for Inhibitors of Inflammasome Signaling: IL-1-beta AlphaLISA Primary Screen; THP-1 LPS/ATP IL-1B secretion, AlphaLISA, 16 h; stronger effect = lower value; activity change, % at 57.5 µM; actives 4.7% (n = 360,000); AID 743279, 2014; in the data active = activity change below about -50%; inconclusive = mostly about -30% to -49%; also: % is scaled to controls: 0 for no effect and ±100 for the full control effect
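THP-1 cells pretreated 1 hr with compounds (up to 57.5 uM final), then stimulated with LPS (250 ng/mL final) plus ATP (1.25 mM final); secreted IL-1B measured by AlphaLISA after 16 hr, decreased signal indicating inhibition.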
SW480 rereplic – A quantitative high throughput screen for small molecules that induce DNA re-replication in SW480 colon adenocarcinoma cells; SW480 DNA re-replication, Hoechst DNA content imaging, 48 h; actives 1.8% (n = 340,000); AID 624297, 2012; Potency, µM (highest dose often 46.1 µM), for the others: top-dose re-replication activation, usual class: activators; also: potency is read from the fitted curve at half-maximal effect; % of control where 0% means no effect; nearly all actives have a fitted effect of over 55% in size
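Cells (250 per well) received 23 nL compound or DMSO by pin tool and were kept 48 hr at 37 C, 5% CO2. Nuclei were then stained with Hoechst for 40 min and scanned for DNA content.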
Active calls of the source: *; i = inactive; ? = inconclusive; nt = not tested or not shown. An excerpt weighted towards active compounds, which were near 9.9% of everything screened. Unless noted, calls follow the shape of the dose curve; as a rule, active = well fitted curve in the direction sought with a large enough effect; inconclusive = small, poorly fitted or top-dose-only effect, or another doubt; inactive = no such curve, though single readings can be large; an effect the other way counts as inactive or inconclusive.

SMILES	MCF10A rerep	KB-3-1 tox	KB-V1 cytotox	IL1B secr inh	SW480 rereplic
Cc1cccc(NC(=O)Nc2ccc(C#N)cc2)n1	14.6µM*	?	?	-84.6*	?
CCN(CC)CCNC(C(=O)Nc1cc(C(F)(F)F)ccc1Cl)c1ccccc1 (stereo unspecified)	?	i	?	16.9	-5.4%
CCOC(=O)Cc1csc(NC(=O)CSc2nc(C)cc(C)n2)n1	10.5%	i	i	42.1	-1.1%
O=S(=O)(Nc1nc2ccccc2[nH]1)c1ccc(Cl)cc1	-0.1%	i	?	-5.9	-7.3%
CCC(=NCCc1c(C)[nH]c2ccccc12)C1=C(O)CC(c2ccccc2)CC1=O (stereo unspecified)	4.11µM*	4.61µM*	3.66µM*	?	10.3µM*
O=C(CSc1nc2c(sc3ccccc32)c(=O)n1CCCN1CCCC1)NCc1ccco1	?	i	i	-70.2*	51.0%
O=C(NNC(=O)c1ccccc1-n1cccc1)c1cncc(Br)c1	1.2%	i	i	5.8	6.4%
COc1ccc(CCNC[C@@H](O)c2ccc(O)cc2)cc1OC	-3.2%	nt	nt	nt	-1.8%
CCO/C(C)=N/Oc1cncnc1	nt	i	i	0.0	nt
CC(=O)/C(N=Nc1ccc(C(=O)O)cc1[N+](=O)[O-])=C(\C)O	5.8%	i	?	-5.9	-21.8%
Cc1ccc(Cn2ccc(NC(=O)c3noc4c3CCCCC4)n2)cc1	17.7%	?	5.17µM*	0.8	4.6%
COc1ccccc1N1CCN(S(=O)(=O)CCNC(=O)c2cc(OC)c(OC)c(OC)c2)CC1	?	6.51µM*	i	68.0	?
COc1cccc(N2CCc3c(C)nc4ccc(Cl)cc4c32)c1	?	?	16.4µM*	-96.3*	?
CCCNC(=O)c1c(NC(=O)c2ccccc2F)sc2c1CCCCC2	nt	i	i	nt	nt
C=CCOC(=O)c1[nH]c2c(c1C)C(=O)CC(c1ccco1)C2 (stereo unspecified)	?	?	?	85.8	0.184µM*
C=C(c1ccc2ccccc2n1)c1cccs1	nt	11.6µM*	i	nt	nt
Cc1ccc(NC(=S)N2CCN(c3ncccn3)CC2)c(C)c1	-2.5%	i	i	7.8	-13.2%
O=C(NCC(c1ccco1)N1CCc2ccccc2C1)c1cccc([N+](=O)[O-])c1 (stereo unspecified)	16.9%	?	?	3.9	-0.3%
C#CCN(C)CC/C=C1\c2ccccc2CSc2ccccc21	?	i	i	-7.9	16.4µM*
CS(=O)(=O)c1sc(C#N)c2c1C(=O)CC(c1ccccc1)C2 (stereo unspecified)	?	i	i	-112.6*	23.3%
CCCCNc1ncnc2[nH]ncc12	?	nt	nt	3.7	9.4%
CCCCN(C)C(=S)Nc1ccsc1C(=O)OC	-0.6%	i	i	11.2	?
CCNc1ccc(C(=O)NN=C2CCCC2)cc1[N+](=O)[O-]	4.2%	?	i	15.2	-4.0%
O=C(NC1CCCCCCC1)c1ccc(F)cc1	-0.8%	i	i	-7.3	0.9%
Cc1ccc(S(=O)(=O)c2nnn3c2nc(N2CCOCC2)c2ccccc23)cc1C	-0.5%	?	i	-66.4*	1.2%
CC(Oc1ccc(Cl)cc1Cl)C(=O)NC1=NN(c2ccccc2)C(=O)C1 (stereo unspecified)	18.4µM*	i	i	1.1	-3.3%
CCN(CC)CCCn1c2c(c(SCC(=O)Nc3nc4ccccc4s3)nc1=O)CCC2	3.6%	i	i	-51.2*	-1.3%
CC(C)=CCC/C(C)=C/CNC(=O)C[C@H]1C[C@H](C(=O)N2CCOCC2)[C@@]2(C)c3[nH]c4cc(CCC(=O)N(C)C)ccc4c3CCN2C1=O	-1.1%	i	i	-3.6	?
COC(=O)N1C(=O)[C@](Cc2ccccc2)(c2ccccc2)N1C(=O)OC	?	i	?	-103.2*	?
